Results reported in ChEMBL document CHEMBL4513216, “Probing the Open Global Health Chemical Diversity Library for Multistage-Active Starting Points for Next-Generation Antimalarials” (ACS Infect Dis, 2020).
Among all 68,000 compounds or so, about 2,700 (4%) showed an effect of 50% or more. For the sample, strong results were picked, then their nearest neighbours and some compounds at random.

What follows are compounds tested on Plasmodium berghei (assay: Screen against P. berghei liver stage (PbLuc), transformed with Luciferase, at 2uM). Settings: tested at 2 uM.
Format: functional, HepG2

Q: `COC(=O)[C@@H]1Cc2ncn(C)c2CN1S(=O)(=O)c1ccc(C)cc1` was tested. Which INHIBITION did it give?
A: Its INHIBITION is 6.24%.

Q: With `CCO[C@@H]1CO[C@@]2(CCCN(S(=O)(=O)c3cccnc3)C2)C1` as the compound, how does the INHIBITION read?
A: Its INHIBITION is 27.16%.

Q: Which INHIBITION does the source give for `c1ccc(-c2cccc(-c3ccn(CCN4CCCCC4)n3)c2)nc1` here?
A: The INHIBITION was 63.1%.

Q: Which INHIBITION does the source give for `O=C(O)C(c1ccc2c(c1)OCO2)N1CCCC1` (stereo not given) here?
A: The INHIBITION was 4.53%.

Q: Which INHIBITION does the source give for `CCS(=O)(=O)N1CCC(c2nnc(CN3CCOCC3)n2C)CC1` here?
A: Its INHIBITION is 37.3%.

Q: With `c1ccn(Cc2nnc3n2CCCN(c2cnccn2)C3)c1` as the compound, how does the INHIBITION read?
A: The INHIBITION was -11.68%.

Q: Which INHIBITION does the source give for `COc1c(CNC2CCOc3c(Cl)cccc32)c(C)nn1C` (stereo not given) here?
A: The INHIBITION was 24.64%.

Q: Which INHIBITION does the source give for `O=C(CC1CCCCC1)N1C[C@@H]2CC[C@H]1CN(Cc1cccnc1)C2` here?
A: The INHIBITION was 9.56%.

Q: `Cc1ccc(N(C)S(=O)(=O)c2cc(C(=O)O)cs2)cc1` was tested. Which INHIBITION did it give?
A: The INHIBITION was -29.54%.

Q: `CCCSc1ncc(-c2nccn2CCO)cn1` was tested. Which INHIBITION did it give?
A: Its INHIBITION is 52.98%.

Q: How did the INHIBITION turn out when `Cc1cc(N(C)C)nc(N2CC(n3cccn3)C2)n1` was run?
A: Its INHIBITION is 35.46%.

Q: How did the INHIBITION turn out when `Cc1cccc(C(=O)N2CCCC(c3noc(C)n3)C2)n1` (stereo not given) was run?
A: Its INHIBITION is -11.71%.

Q: How did the INHIBITION turn out when `COCCN1CCC2(CC1)CC(N1CCOCC1)c1ccc(C)cc12` (stereo not given) was run?
A: The INHIBITION was 17.47%.

Q: With `Cc1cnc(C(=O)NCC2CCOc3ccccc3C2)cn1` (stereo not given) as the compound, how does the INHIBITION read?
A: The INHIBITION was 10.05%.

Q: How did the INHIBITION turn out when `Cc1nc(C(=O)N2CCCC(c3nc(C(C)C)cs3)C2)c[nH]1` (stereo not given) was run?
A: The INHIBITION was 77.56%.

Q: `CN(C)CCN1CCC2(CCN(C(=O)c3ccc(F)cc3)CC2)C1=O` was tested. Which INHIBITION did it give?
A: The INHIBITION was -16.42%.

Q: `COCC[C@]1(O)CCN(Cc2ccccn2)C[C@H]1C` was tested. Which INHIBITION did it give?
A: Its INHIBITION is 5.39%.

Q: `NC(=O)NCC(=O)N1CCCC(c2nccn2Cc2ccncc2)C1` (stereo not given) was tested. Which INHIBITION did it give?
A: Its INHIBITION is 16.1%.

Q: With `COc1ccccc1CC(=O)NS(=O)(=O)c1ccc(C(N)=O)cc1` as the compound, how does the INHIBITION read?
A: Its INHIBITION is 1.5%.

Q: For `Cc1ccc(-c2cc(C)nc(C3CCCN3S(C)(=O)=O)n2)cc1` (stereo not given), which INHIBITION is on record?
A: Its INHIBITION is 16.87%.

Q: For `CCc1cc(NCCC(F)(F)F)nc(N2CCOCC2)n1`, which INHIBITION is on record?
A: Its INHIBITION is 35.15%.

Q: `Cc1ncc(CNC(C)(C)CO)c2cc(C(=O)c3ccc(Br)cc3)oc12` was tested. Which INHIBITION did it give?
A: The INHIBITION was 61.06%.

Q: Which INHIBITION does the source give for `O=S(=O)(c1cc(F)cc(F)c1)N1CCC(Oc2ccc(Cl)cn2)CC1` here?
A: Its INHIBITION is 20.5%.

Q: With `Cc1ccccc1CC(C)NC(=O)Nc1cnn(CC(N)=O)c1` (stereo not given) as the compound, how does the INHIBITION read?
A: The INHIBITION was 81.1%.

Q: For `c1cncc(COCC2CNCc3nccn3C2)c1` (stereo not given), which INHIBITION is on record?
A: The INHIBITION was 38.49%.

Q: With `CN(C)C(=O)N1CCC2(CC1)CN(CC1CC1)CC21CCNC1=O` (stereo not given) as the compound, how does the INHIBITION read?
A: The INHIBITION was 35.89%.

Q: Which INHIBITION does the source give for `CC(C)CN1CCc2[nH]cnc2C12CCN(C(=O)c1cccnc1)CC2` here?
A: Its INHIBITION is 0.3%.

Q: With `O=C(CCc1cc2n(n1)CCCNC2)N1CCSCC1` as the compound, how does the INHIBITION read?
A: Its INHIBITION is -9.98%.

Q: `Cn1c(-c2cc3n(n2)CCCN(CC(=O)O)C3)nc2ccccc21` was tested. Which INHIBITION did it give?
A: Its INHIBITION is -15.71%.

Q: With `CC(OCC1CC1)C(=O)N1CCCN(c2nc3ccccc3[nH]2)CC1` (stereo not given) as the compound, how does the INHIBITION read?
A: The INHIBITION was -38.2%.

Q: With `Cc1ccc(C(=O)N2CCC3(CCC(C(=O)NCC4CC4)O3)CC2)o1` (stereo not given) as the compound, how does the INHIBITION read?
A: Its INHIBITION is 38.09%.

Q: How did the INHIBITION turn out when `Cc1cccc(C2(NCCCS(C)(=O)=O)CCCC2)c1` was run?
A: The INHIBITION was 36.28%.

Q: How did the INHIBITION turn out when `Cc1cc(CN2CCc3nn(C)c(=O)cc3C2)no1` was run?
A: The INHIBITION was 22.34%.

Q: `CC(C)CS(=O)(=O)N1C[C@@H]2C[C@H](C(=O)NCc3ccccc3)[C@H](C1)O2` was tested. Which INHIBITION did it give?
A: The INHIBITION was 75.33%.

Q: For `CCN1CCCC1CNCc1cc2cc3c(cc2[nH]c1=O)OCCO3` (stereo not given), which INHIBITION is on record?
A: Its INHIBITION is 16.87%.

Q: How did the INHIBITION turn out when `COCCN1CCCC2(CCN(c3nccnc3N(C)C)C2)C1=O` (stereo not given) was run?
A: The INHIBITION was -38.59%.

Q: Which INHIBITION does the source give for `Cc1n[nH]c(C)c1CC(=O)NCCc1ccccc1` here?
A: Its INHIBITION is 25.21%.

Q: For `O=C(c1ccco1)N1CCCC1C1CCN(Cc2ccccc2)CC1` (stereo not given), which INHIBITION is on record?
A: Its INHIBITION is 3%.

Q: Which INHIBITION does the source give for `CN1CCC(Cc2noc(CCc3nc4ccccc4nc3O)n2)CC1` here?
A: Its INHIBITION is -14%.

Q: How did the INHIBITION turn out when `N#Cc1ccccc1N1CCCN(C(=O)CCc2cccs2)CC1` was run?
A: The INHIBITION was 16.08%.

Q: Which INHIBITION does the source give for `Cc1cccc(C(=O)N2CC(=O)N(c3ccccc3Cl)CC2C)n1` (stereo not given) here?
A: The INHIBITION was 6.75%.

Q: How did the INHIBITION turn out when `COc1ccc(CC(=O)N(C)c2cccnc2N(C)C)c(Cl)c1` was run?
A: Its INHIBITION is 54.29%.

Q: How did the INHIBITION turn out when `Cc1ccc2c(c1)C(=O)NCC1(CCN(C(=O)c3ccnn3C)CC1)O2` was run?
A: The INHIBITION was 59.27%.

Q: Which INHIBITION does the source give for `CCc1nc(C)sc1CNC1CCN(Cc2ccccc2)C1` (stereo not given) here?
A: The INHIBITION was 26.74%.

Q: `COc1ccc(C(=O)CCc2nc(C3CC3)no2)cc1` was tested. Which INHIBITION did it give?
A: The INHIBITION was 9.43%.

Q: `COc1cccc(CC(=O)N2CCc3ncnc(NCCO)c3CC2)c1` was tested. Which INHIBITION did it give?
A: Its INHIBITION is 52.98%.

Q: `CC(=O)N1CCC(CCNC(C)c2cc(F)cc(F)c2)CC1` (stereo not given) was tested. Which INHIBITION did it give?
A: The INHIBITION was 14.63%.

Q: How did the INHIBITION turn out when `CN1CCC2(CC1)CN(Cc1ccc(C3CCCCO3)o1)CCCN2C` (stereo not given) was run?
A: The INHIBITION was -83.94%.

Q: How did the INHIBITION turn out when `CN1CCO[C@@H]2CN(C(=O)NCc3ccccc3)CC[C@@H]2C1` was run?
A: Its INHIBITION is 69.86%.

Q: With `CC(C)n1[nH]c(=O)c2c1NC(=O)CSC2c1cccc(OCC(N)=O)c1` (stereo not given) as the compound, how does the INHIBITION read?
A: Its INHIBITION is 9.29%.

Q: `COc1ccc(CC(=O)N2CCCC2c2nc(C)c(C)c(O)n2)cc1` (stereo not given) was tested. Which INHIBITION did it give?
A: The INHIBITION was 29.48%.

Q: `CN1CCOC(C(=O)N(C)c2ccc3c(c2)CCO3)C1` (stereo not given) was tested. Which INHIBITION did it give?
A: Its INHIBITION is -30.56%.

Q: With `Cc1ccc(N(C)Cc2nnnn2C2CC2)c(C)c1` as the compound, how does the INHIBITION read?
A: Its INHIBITION is -11.28%.

Q: Which INHIBITION does the source give for `Fc1ccccc1-c1nnn(CCCc2nn[nH]n2)n1` here?
A: Its INHIBITION is -1.29%.

Q: For `Cc1noc(C)c1CN1C(=O)[C@@H]2CC[C@H]1CN(Cc1cccnc1N)C2`, which INHIBITION is on record?
A: The INHIBITION was 31.38%.
